Results filed as inconclusive are left out. Active and inactive are the calls of the source. Rule for the calls: active = hit-call score of the fitted dose curve at least 0.9, where 1 is the maximum; inconclusive = response in the unintended direction; inactive = score below 0.9.
Test: ACEA_ER_AUC_viability: ACEA Biosciences xCELLigence Real-Time Cell Analysis on Estrogen Receptor Agonism for Viability (AID 2283782);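 note: continuous compound exposure with impedance area under curve over 80 h; hit means loss of impedance signal meaning reduced cell growth or viability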
Method in brief: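 T47D cells preconditioned in phenol red-free RPMI with charcoal-stripped FBS, then dosed with 8-point 1:4 series from 100 uM (up to 0.5% DMSO). Impedance monitored up to ~80 h; area-under-curve loss versus DMSO taken as viability.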

Row | SMILES | outcome | AC50
1 | CC(C)c1cccc(C(C)C)c1 | inactive | 
2 | CN(C)C(=O)NC1(c2ccccc2)CCN(CC[C@@]2(c3ccc(F)c(F)c3)CN(C(=O)c3ccccc3)CCO2)CC1 |  | 25.4 µM (active)
3 | Cc1ccc(-c2cc(C(F)(F)F)nn2-c2ccc(S(N)(=O)=O)cc2)cc1 |  | 90.7 µM (active)
4 | CC(N)=O | inactive | 
5 | O=C(O)CC(O)(CC(=O)O)C(=O)O | inactive | 
6 | CCCCCCCC(=O)OC | inactive | 
7 | O=C1NC(=O)C(c2ccccc2)(c2ccccc2)N1 | inactive | 
8 | CC(=O)S[C@H](C(=O)N[C@H]1Cc2ccccc2[C@H]2CCC[C@@H](C(=O)O)N2C1=O)C(C)C | inactive | 
9 | Oc1ccc(O)cc1 |  | 11.3 µM (active)
10 | C=CCc1ccc(OC)c(OC)c1 | inactive | 
11 | CC(=O)OC1CC(C)OC(C)O1 (stereo not given) | inactive | 
12 | Cc1cc(SC2=C(O)C[C@@](CCc3ccc(N)cc3)(C(C)C)OC2=O)c(C(C)(C)C)cc1CO | inactive | 
13 | NC1CCCCC1 | inactive | 
14 | C/C=C/c1ccc(OC)cc1 | inactive | 
15 | COc1ccc(OC(F)(F)F)cc1CN[C@H]1CCCN[C@H]1c1ccccc1 |  | 14.9 µM (active)
16 | Cc1ccc(C(C)(C)C)c(O)c1 |  | 75.6 µM (active)
17 | Cc1cn([C@H]2C=C[C@@H](CO)O2)c(=O)[nH]c1=O | inactive | 
18 | CCCCCCC(C=O)=Cc1ccccc1 |  | 74.7 µM (active)
19 | Oc1ccccc1O |  | 90.5 µM (active)
20 | CCc1cc(C2=C(C(=O)O)N(c3ccccc3C(F)(F)F)S(=O)(=O)c3ccccc32)cc2c1OCO2 |  | 15.8 µM (active)
21 | O=NO | inactive | 
22 | CSc1ccc(Oc2ccc(S(N)(=O)=O)cc2CN(C)C)cc1C |  | 50 µM (active)
23 | CN(C)C(=O)NC1(c2ccccc2)CCN(CCC[C@]2(c3ccc(Cl)c(Cl)c3)CCCN(C(=O)c3ccccc3)C2)CC1 |  | 14.6 µM (active)
24 | CC1(C)C(=O)NC(=O)N1CO | inactive | 
25 | CO[C@@H]1COCC[C@@H]1N[C@@H]1CC[C@@](C(=O)N2CCc3ncc(C(F)(F)F)cc3C2)(C(C)C)C1 |  | 21.3 µM (active)
26 | O=C(N[C@@H](c1ccccc1)[C@@H]1CCCCN1)c1cccc(C(F)(F)F)c1Cl |  | 15.3 µM (active)
27 | O=C1CCCCC1 | inactive | 
28 | Cc1c(C)c2c(c(C)c1O)CCC(C)(COc1ccc(CC3SC(=O)NC3=O)cc1)O2 (stereo not given) |  | 82.9 µM (active)
29 | COC(=O)CCC(=O)OC | inactive | 
30 | S=c1[nH]c2ccccc2s1 |  | 91.9 µM (active)

From PubChem BioAssay (EPA / NIEHS)
